Results reported in PubChem BioAssay AID1159580 (chemical genetic matrix, 2015).
Out of some 5,500 compounds screened, about 2,000 (36%) were called active. About 18% were inconclusive and are not listed. Cut-off read from the data, not from the text of the source: active = normalized growth mostly below about 0.91 (no sharp cut-off); inconclusive = no clear call, values can overlap the other calls; inactive = mostly above about 0.92. This is one part of the list.

Assay: chemical genetic growth profiling, strain panel (AID 1159580);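 note: tested at 20 µM; growth read once vehicle control cultures reached saturation at 30 °C; 1 = growth at the plate median or of vehicle wells; lower values mean less growth of the strain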
Conditions: growth OD

Measured: normalized growth

CC(C(=O)O)c1ccc(-c2ccccc2)c(F)c1 (configuration not stated)
active: S. cerevisiae deletion strains, locus YJR066W, strain TOR1, stronger effect = lower value 0.762 | S. cerevisiae deletion strains, locus YKL068W, stronger effect = lower value 0.912 | S. cerevisiae deletion strains, locus YKL085W, strain MDH1 (second series), stronger effect = lower value 0.919 | S. cerevisiae deletion strains, locus YKL085W, strain MDH1, stronger effect = lower value 0.919 | S. cerevisiae deletion strains, locus YKR001C, strain vps1, stronger effect = lower value 0.827 | S. cerevisiae deletion strains, locus YLR113W, strain HOG1, stronger effect = lower value 0.62 | S. cerevisiae deletion strains, locus YLR262C, strain YPT6 (second series), stronger effect = lower value 0.846 | S. cerevisiae deletion strains, locus YNL183C, strain NPR1, stronger effect = lower value 0.783 | S. cerevisiae deletion strains, locus YNL248C, strain rpa49, stronger effect = lower value 0.817 | S. cerevisiae deletion strains, locus YNL271C, strain bni1, stronger effect = lower value 0.888 | S. cerevisiae deletion strains, locus YNL298W, strain CLA4, stronger effect = lower value 0.792 | S. cerevisiae deletion strains, locus YOR231W, strain MKK1, stronger effect = lower value 0.732 | S. cerevisiae deletion strains, locus YPL256C, strain CLN2, stronger effect = lower value 0.736 | S. cerevisiae deletion strains, locus YPR141C, strain kar3, stronger effect = lower value 0.913
inactive: S. cerevisiae deletion strains, locus YJR043C, strain POL32, stronger effect = lower value 0.979 | S. cerevisiae deletion strains, locus YJR075W, strain HOC1, stronger effect = lower value 0.978 | S. cerevisiae deletion strains, locus YKL009W, strain mrt4, stronger effect = lower value 0.899 | S. cerevisiae deletion strains, locus YKL160W, strain elf1, stronger effect = lower value 1.03 | S. cerevisiae deletion strains, locus YKR026C, strain gcn3, stronger effect = lower value 0.977 | S. cerevisiae deletion strains, locus YKR091W, strain srl3, stronger effect = lower value 0.988 | S. cerevisiae deletion strains, locus YLL001W, strain dnm1, stronger effect = lower value 1.02 | S. cerevisiae deletion strains, locus YLL026W, stronger effect = lower value 0.987 | S. cerevisiae deletion strains, locus YLL041C, strain sdh2, stronger effect = lower value 0.97 | S. cerevisiae deletion strains, locus YLR027C, strain aat2, stronger effect = lower value 0.976 | S. cerevisiae deletion strains, locus YLR039C, strain RIC1, stronger effect = lower value 0.79 | S. cerevisiae deletion strains, locus YLR058C, strain SHM2, stronger effect = lower value 0.99 | S. cerevisiae deletion strains, locus YLR102C, strain apc9, stronger effect = lower value 0.954 | S. cerevisiae deletion strains, locus YLR221C, strain rsa3, stronger effect = lower value 1 | S. cerevisiae deletion strains, locus YLR258W, strain gsy2, stronger effect = lower value 0.983 | S. cerevisiae deletion strains, locus YLR262C, strain YPT6, stronger effect = lower value 0.773 | S. cerevisiae deletion strains, locus YLR268W, strain sec22, stronger effect = lower value 0.955 | S. cerevisiae deletion strains, locus YLR320W, strain mms22, stronger effect = lower value 1.05 | S. cerevisiae deletion strains, locus YLR330W, strain CHS5, stronger effect = lower value 0.969 | S. cerevisiae deletion strains, locus YLR342W, strain FKS1 (second series), stronger effect = lower value 0.936 | S. cerevisiae deletion strains, locus YLR342W, strain FKS1, stronger effect = lower value 0.984 | S. cerevisiae deletion strains, locus YLR357W, strain rsc2, stronger effect = lower value 1.01 | S. cerevisiae deletion strains, locus YLR370C, strain arc18, stronger effect = lower value 0.989 | S. cerevisiae deletion strains, locus YLR371W, strain rom2, stronger effect = lower value 0.996 | S. cerevisiae deletion strains, locus YLR384C, strain iki3, stronger effect = lower value 1.01 | S. cerevisiae deletion strains, locus YLR418C, strain cdc73, stronger effect = lower value 1.01 | S. cerevisiae deletion strains, locus YML016C, strain PPZ1, stronger effect = lower value 0.981 | S. cerevisiae deletion strains, locus YML032C, strain rad52, stronger effect = lower value 0.951 | S. cerevisiae deletion strains, locus YML120C, strain ndi1, stronger effect = lower value 0.996 | S. cerevisiae deletion strains, locus YML124C, strain tub3, stronger effect = lower value 0.96 | S. cerevisiae deletion strains, locus YMR058W, strain fet3, stronger effect = lower value 0.994 | S. cerevisiae deletion strains, locus YMR078C, strain ctf18, stronger effect = lower value 0.94 | S. cerevisiae deletion strains, locus YMR125W, strain sto1, stronger effect = lower value 1 | S. cerevisiae deletion strains, locus YMR129W, stronger effect = lower value 0.968 | S. cerevisiae deletion strains, locus YMR205C, strain PFK2, stronger effect = lower value 1.03 | S. cerevisiae deletion strains, locus YMR223W, strain ubp8, stronger effect = lower value 1.02 | S. cerevisiae deletion strains, locus YMR231W, strain pep5, stronger effect = lower value 0.969 | S. cerevisiae deletion strains, locus YMR307W, strain GAS1, stronger effect = lower value 0.938 | S. cerevisiae deletion strains, locus YNL067W, strain RPL9B, stronger effect = lower value 0.974 | S. cerevisiae deletion strains, locus YNL071W, strain lat1, stronger effect = lower value 0.985 | S. cerevisiae deletion strains, locus YNL209W, strain ssb2, stronger effect = lower value 1.01 | S. cerevisiae deletion strains, locus YNL233W, strain BNI4, stronger effect = lower value 0.991 | S. cerevisiae deletion strains, locus YNL250W, strain rad50, stronger effect = lower value 0.908 | S. cerevisiae deletion strains, locus YNL307C, strain MCK1, stronger effect = lower value 0.947 | S. cerevisiae deletion strains, locus YNL322C, strain KRE1 (second series), stronger effect = lower value 0.964 | S. cerevisiae deletion strains, locus YNL322C, strain KRE1, stronger effect = lower value 0.975 | S. cerevisiae deletion strains, locus YNR049C, strain mso1, stronger effect = lower value 0.981 | S. cerevisiae deletion strains, locus YNR052C, strain pop2, stronger effect = lower value 0.952 | S. cerevisiae deletion strains, locus YOL012C, strain htz1 1.06 | S. cerevisiae deletion strains, locus YOL147C, strain pex11, stronger effect = lower value 0.969 | S. cerevisiae deletion strains, locus YOR001W, strain rrp6, stronger effect = lower value 0.95 | S. cerevisiae deletion strains, locus YOR061W, strain CKA2, stronger effect = lower value 0.973 | S. cerevisiae deletion strains, locus YOR069W, strain VPS5, stronger effect = lower value 0.994 | S. cerevisiae deletion strains, locus YOR070C, strain gyp1, stronger effect = lower value 1 | S. cerevisiae deletion strains, locus YOR080W, strain dia2, stronger effect = lower value 1.01 | S. cerevisiae deletion strains, locus YOR083W, strain WHI5, stronger effect = lower value 1.03 | S. cerevisiae deletion strains, locus YOR106W, strain vam3, stronger effect = lower value 0.994 | S. cerevisiae deletion strains, locus YOR136W, strain idh2, stronger effect = lower value 0.989 | S. cerevisiae deletion strains, locus YOR144C, strain elg1, stronger effect = lower value 0.965 | S. cerevisiae deletion strains, locus YOR184W, strain ser1, stronger effect = lower value 0.972 | S. cerevisiae deletion strains, locus YOR265W, strain rbl2, stronger effect = lower value 1 | S. cerevisiae deletion strains, locus YOR270C, strain vph1, stronger effect = lower value 1.05 | S. cerevisiae deletion strains, locus YOR290C, strain snf2, stronger effect = lower value 0.97 | S. cerevisiae deletion strains, locus YOR316C, strain cot1, stronger effect = lower value 0.965 | S. cerevisiae deletion strains, locus YPL051W, strain arl3, stronger effect = lower value 0.981 | S. cerevisiae deletion strains, locus YPL078C, strain atp4, stronger effect = lower value 1 | S. cerevisiae deletion strains, locus YPL106C, strain sse1, stronger effect = lower value 1.05 | S. cerevisiae deletion strains, locus YPL240C, strain hsp82, stronger effect = lower value 0.985 | S. cerevisiae deletion strains, locus YPR119W, strain clb2, stronger effect = lower value 0.95 | S. cerevisiae deletion strains, locus YPR163C, strain tif3, stronger effect = lower value 0.957 | S. cerevisiae deletion strains, locus YPR167C, strain met16, stronger effect = lower value 0.962 | S. cerevisiae deletion strains, strain wtn01, stronger effect = lower value 0.971 | S. cerevisiae strains, strain wild type, stronger effect = lower value 0.968
